# Legend:
# Experiment in all cases: DAPPL (digital affinity profiling via proximity ligation, sequencing); 10 mM Tris-HCl pH 7.5, 50 mM NaCl, 1 mM DTT, 4% glycerol, room temperature, 30 min; GST-TFs on glutathione beads, 16-mer random dsDNA library, 0.1% formaldehyde crosslink after washing; high values mean tight binding
# FLI1 = molecular target: T1, FLI1 (Homo sapiens, UniProt Q01543 1-452); details: protein: recombinant; tags: N-terminal GST; dsDNA, one strand shown
# T1 sequence: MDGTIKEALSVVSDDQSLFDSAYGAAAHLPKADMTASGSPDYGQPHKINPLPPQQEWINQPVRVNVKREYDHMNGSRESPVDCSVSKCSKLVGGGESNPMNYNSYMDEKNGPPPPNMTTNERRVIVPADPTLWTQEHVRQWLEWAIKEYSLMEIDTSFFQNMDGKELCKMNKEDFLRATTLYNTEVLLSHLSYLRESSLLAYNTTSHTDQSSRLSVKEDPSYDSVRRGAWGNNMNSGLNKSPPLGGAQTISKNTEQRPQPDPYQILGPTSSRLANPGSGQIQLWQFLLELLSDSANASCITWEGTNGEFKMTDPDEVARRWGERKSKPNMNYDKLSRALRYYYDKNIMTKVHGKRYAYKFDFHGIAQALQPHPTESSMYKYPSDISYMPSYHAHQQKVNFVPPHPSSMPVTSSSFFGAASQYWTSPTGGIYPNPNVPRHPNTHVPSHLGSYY
# Summary of the method: (§1)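 Human transcription factors fused to GST were expressed in yeast, captured on glutathione beads, given DNA barcodes and pooled with a GST-only negative control. Pools were incubated with 200 nmole of a 16-mer random double-stranded DNA library in Tris/NaCl/DTT/glycerol buffer at room temperature for 30 min. They were then washed, crosslinked with 0.1% formaldehyde, proximity-ligated (BsaI/T4 ligase, 1 h, 37 °C), PCR-amplified and sequenced on an Illumina NextSeq500. Binding signal is each 6-mer's read frequency for a factor divided by its frequency for the GST control.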
# ELK1 = molecular target: T2, ELK1 (Homo sapiens, UniProt P19419 1-428); details: protein: recombinant; tags: N-terminal GST; dsDNA, one strand shown
# T2 sequence: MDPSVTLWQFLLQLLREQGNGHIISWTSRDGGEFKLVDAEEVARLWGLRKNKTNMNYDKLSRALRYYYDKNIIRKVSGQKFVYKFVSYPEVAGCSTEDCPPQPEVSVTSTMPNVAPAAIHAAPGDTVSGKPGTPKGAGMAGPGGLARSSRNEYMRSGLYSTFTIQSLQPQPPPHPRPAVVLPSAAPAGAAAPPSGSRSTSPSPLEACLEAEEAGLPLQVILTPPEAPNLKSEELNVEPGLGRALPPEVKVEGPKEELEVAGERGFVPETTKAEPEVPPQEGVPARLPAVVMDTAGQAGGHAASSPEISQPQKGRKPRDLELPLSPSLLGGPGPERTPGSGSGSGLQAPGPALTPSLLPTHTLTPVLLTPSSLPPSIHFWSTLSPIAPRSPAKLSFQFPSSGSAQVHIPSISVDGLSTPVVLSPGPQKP
# Summary of the method: as §1
# GABPA = molecular target: T3, GABPA (Homo sapiens, UniProt Q06546 1-454); details: protein: recombinant; tags: N-terminal GST; dsDNA, one strand shown
# T3 sequence: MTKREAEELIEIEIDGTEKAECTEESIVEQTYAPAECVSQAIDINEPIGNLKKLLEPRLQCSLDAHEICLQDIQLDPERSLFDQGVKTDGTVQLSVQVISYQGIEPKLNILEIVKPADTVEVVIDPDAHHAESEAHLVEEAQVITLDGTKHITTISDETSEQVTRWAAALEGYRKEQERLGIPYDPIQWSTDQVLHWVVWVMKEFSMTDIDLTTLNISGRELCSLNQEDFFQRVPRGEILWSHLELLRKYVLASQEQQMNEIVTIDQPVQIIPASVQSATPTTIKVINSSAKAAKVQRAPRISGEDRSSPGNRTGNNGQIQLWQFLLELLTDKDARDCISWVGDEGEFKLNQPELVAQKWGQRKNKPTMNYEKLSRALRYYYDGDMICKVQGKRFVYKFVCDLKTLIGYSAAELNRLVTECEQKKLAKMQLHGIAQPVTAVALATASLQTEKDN
# Summary of the method: as §1
# ERG = molecular target: T4, ERG (Homo sapiens, UniProt P11308 1-479); details: protein: recombinant; tags: N-terminal GST; dsDNA, one strand shown
# T4 sequence: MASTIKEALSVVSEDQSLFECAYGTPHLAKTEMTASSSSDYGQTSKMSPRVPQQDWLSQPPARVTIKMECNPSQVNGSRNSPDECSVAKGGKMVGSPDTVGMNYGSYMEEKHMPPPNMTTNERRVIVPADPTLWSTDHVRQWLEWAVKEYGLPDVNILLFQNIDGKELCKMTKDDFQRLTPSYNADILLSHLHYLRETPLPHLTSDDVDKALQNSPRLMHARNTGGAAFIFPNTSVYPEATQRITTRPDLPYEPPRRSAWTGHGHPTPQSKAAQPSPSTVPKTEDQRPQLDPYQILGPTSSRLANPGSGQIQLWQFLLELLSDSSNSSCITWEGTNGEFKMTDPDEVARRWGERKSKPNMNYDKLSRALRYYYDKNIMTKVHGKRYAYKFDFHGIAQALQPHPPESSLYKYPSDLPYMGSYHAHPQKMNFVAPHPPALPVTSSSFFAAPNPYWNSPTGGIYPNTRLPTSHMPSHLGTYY
# Summary of the method: as §1
# ELF1 = ELF1 (Homo sapiens, UniProt P32519 1-619); details: protein: recombinant; tags: N-terminal GST; dsDNA, one strand shown
# Summary of the method: as §1
# EHF = molecular target: T5, EHF (Homo sapiens, UniProt Q9NZC4 1-300); details: protein: recombinant; tags: N-terminal GST; dsDNA, one strand shown
# T5 sequence: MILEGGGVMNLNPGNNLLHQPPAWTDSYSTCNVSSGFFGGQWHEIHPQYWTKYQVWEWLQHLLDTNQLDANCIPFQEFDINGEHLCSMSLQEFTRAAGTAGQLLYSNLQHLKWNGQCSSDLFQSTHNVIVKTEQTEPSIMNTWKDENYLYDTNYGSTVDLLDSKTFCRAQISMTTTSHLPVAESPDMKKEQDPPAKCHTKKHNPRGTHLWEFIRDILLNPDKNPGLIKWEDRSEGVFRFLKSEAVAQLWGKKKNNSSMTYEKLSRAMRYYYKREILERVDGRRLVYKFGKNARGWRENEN
# Summary of the method: as §1
# SPI1 = SPI1 (Homo sapiens, UniProt P17947 1-270); details: protein: recombinant; tags: N-terminal GST; dsDNA, one strand shown
# Summary of the method: as §1
# SPIB = SPIB (Homo sapiens, UniProt Q01892 1-262); details: protein: recombinant; tags: N-terminal GST; dsDNA, one strand shown
# Summary of the method: as §1
# ELK3 = molecular target: T6, ELK3 (Homo sapiens, UniProt P41970 1-407); details: protein: recombinant; tags: N-terminal GST; dsDNA, one strand shown
# T6 sequence: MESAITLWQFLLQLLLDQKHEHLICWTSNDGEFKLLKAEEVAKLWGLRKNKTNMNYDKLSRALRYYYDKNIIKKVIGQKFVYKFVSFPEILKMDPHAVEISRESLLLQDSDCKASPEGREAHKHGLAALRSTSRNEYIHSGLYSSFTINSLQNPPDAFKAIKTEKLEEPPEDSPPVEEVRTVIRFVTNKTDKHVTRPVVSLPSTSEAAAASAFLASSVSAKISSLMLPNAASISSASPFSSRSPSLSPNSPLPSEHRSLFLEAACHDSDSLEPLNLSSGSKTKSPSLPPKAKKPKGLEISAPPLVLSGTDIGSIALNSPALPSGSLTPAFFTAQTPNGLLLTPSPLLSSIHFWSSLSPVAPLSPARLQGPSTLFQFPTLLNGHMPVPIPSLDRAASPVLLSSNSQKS
# Summary of the method: as §1
# FEV = molecular target: T7, FEV (Homo sapiens, UniProt Q99581 1-238); details: protein: recombinant; tags: N-terminal GST; dsDNA, one strand shown
# T7 sequence: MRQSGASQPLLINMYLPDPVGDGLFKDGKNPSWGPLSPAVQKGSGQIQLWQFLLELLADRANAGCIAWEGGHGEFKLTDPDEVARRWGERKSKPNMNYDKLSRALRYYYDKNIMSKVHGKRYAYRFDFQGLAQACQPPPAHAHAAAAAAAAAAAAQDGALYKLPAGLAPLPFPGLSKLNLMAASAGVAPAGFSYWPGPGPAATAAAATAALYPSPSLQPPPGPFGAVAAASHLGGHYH
# Summary of the method: as §1
# ETV5 = ETV5 (Homo sapiens, UniProt P41161 1-510); details: protein: recombinant; tags: N-terminal GST; dsDNA, one strand shown
# Summary of the method: as §1
# HSF1 = HSF1 (Homo sapiens, UniProt Q00613 1-529); details: protein: recombinant; tags: N-terminal GST; chain copies: 3; dsDNA, one strand shown
# Summary of the method: as §1
# SPIC = molecular target: T8, SPIC (Homo sapiens, UniProt Q8N5J4 1-248); details: protein: recombinant; tags: N-terminal GST; dsDNA, one strand shown
# T8 sequence: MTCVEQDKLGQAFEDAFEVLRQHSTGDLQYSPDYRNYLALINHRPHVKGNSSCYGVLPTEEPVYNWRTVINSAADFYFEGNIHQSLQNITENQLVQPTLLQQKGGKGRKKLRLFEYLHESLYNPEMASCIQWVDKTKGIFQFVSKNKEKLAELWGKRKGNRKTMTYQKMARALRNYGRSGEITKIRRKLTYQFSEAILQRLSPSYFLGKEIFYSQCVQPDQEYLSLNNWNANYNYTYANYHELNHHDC
# Summary of the method: as §1
# ELF4 = ELF4 (Homo sapiens, UniProt Q99607 1-663); details: protein: recombinant; tags: N-terminal GST; dsDNA, one strand shown
# Summary of the method: as §1
# ELK4 = molecular target: T9, ELK4 (Homo sapiens, UniProt P28324-2 1-405); details: protein: recombinant; tags: N-terminal GST; dsDNA, one strand shown
# T9 sequence: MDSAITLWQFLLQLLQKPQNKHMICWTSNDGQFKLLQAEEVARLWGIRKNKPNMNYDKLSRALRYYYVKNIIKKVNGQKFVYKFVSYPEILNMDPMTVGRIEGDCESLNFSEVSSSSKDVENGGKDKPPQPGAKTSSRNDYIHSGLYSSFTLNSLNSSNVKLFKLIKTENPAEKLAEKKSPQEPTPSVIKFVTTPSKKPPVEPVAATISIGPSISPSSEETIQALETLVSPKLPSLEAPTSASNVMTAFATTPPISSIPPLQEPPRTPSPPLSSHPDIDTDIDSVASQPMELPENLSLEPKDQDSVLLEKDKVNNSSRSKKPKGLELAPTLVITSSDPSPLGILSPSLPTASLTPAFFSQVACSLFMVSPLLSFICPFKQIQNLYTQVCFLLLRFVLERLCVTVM
# Summary of the method: as §1
# ETV2 = molecular target: T10, ETV2 (Homo sapiens, UniProt O00321 1-342); details: protein: recombinant; tags: N-terminal GST; dsDNA, one strand shown
# T10 sequence: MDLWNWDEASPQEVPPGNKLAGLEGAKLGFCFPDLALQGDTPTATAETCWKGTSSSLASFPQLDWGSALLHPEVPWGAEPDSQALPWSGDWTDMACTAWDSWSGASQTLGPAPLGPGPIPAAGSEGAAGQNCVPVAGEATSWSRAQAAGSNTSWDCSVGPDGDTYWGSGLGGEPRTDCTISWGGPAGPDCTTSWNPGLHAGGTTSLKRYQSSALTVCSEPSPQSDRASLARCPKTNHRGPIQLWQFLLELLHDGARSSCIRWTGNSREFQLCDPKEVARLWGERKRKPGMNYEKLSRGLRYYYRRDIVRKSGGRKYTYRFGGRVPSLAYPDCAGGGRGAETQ
# Summary of the method: as §1
# ELF3 = molecular target: T11, ELF3 (Homo sapiens, UniProt P78545 1-371); details: protein: recombinant; tags: N-terminal GST; dsDNA, one strand shown
# T11 sequence: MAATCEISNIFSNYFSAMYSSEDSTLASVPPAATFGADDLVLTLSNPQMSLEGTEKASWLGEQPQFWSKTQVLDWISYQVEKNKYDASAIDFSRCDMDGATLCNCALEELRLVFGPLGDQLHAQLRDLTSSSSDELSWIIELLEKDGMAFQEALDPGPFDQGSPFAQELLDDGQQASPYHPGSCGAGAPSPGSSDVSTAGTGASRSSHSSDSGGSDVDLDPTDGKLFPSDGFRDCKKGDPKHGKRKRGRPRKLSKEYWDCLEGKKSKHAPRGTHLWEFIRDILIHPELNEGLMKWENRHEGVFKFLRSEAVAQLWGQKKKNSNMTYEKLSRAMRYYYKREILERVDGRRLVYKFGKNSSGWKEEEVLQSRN
# Summary of the method: as §1
# CRX = CRX (Homo sapiens, UniProt O43186 1-299); details: protein: recombinant; tags: N-terminal GST; dsDNA, one strand shown
# Summary of the method: as §1
# ETV1 = ETV1 (Homo sapiens, UniProt P50549 1-477); details: protein: recombinant; tags: N-terminal GST; dsDNA, one strand shown
# Summary of the method: as §1
# Chain of ELF1 (P32519 whole entry): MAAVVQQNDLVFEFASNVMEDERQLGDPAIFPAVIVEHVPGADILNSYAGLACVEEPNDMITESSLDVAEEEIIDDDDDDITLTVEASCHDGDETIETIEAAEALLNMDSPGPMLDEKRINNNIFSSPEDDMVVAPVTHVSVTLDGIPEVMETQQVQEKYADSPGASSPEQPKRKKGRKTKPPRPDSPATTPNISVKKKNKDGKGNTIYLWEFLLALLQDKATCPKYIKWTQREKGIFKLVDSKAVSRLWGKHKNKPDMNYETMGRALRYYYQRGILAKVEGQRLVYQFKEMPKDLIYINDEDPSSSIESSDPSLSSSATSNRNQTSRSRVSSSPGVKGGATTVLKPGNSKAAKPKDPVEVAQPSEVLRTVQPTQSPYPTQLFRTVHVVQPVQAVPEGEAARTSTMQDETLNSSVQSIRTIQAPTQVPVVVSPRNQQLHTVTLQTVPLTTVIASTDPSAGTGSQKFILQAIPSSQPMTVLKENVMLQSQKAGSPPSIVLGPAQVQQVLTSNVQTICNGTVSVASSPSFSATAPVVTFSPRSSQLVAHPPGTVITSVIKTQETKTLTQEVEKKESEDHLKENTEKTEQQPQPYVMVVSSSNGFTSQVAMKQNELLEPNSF
# Chain of ETV1 (P50549 whole entry): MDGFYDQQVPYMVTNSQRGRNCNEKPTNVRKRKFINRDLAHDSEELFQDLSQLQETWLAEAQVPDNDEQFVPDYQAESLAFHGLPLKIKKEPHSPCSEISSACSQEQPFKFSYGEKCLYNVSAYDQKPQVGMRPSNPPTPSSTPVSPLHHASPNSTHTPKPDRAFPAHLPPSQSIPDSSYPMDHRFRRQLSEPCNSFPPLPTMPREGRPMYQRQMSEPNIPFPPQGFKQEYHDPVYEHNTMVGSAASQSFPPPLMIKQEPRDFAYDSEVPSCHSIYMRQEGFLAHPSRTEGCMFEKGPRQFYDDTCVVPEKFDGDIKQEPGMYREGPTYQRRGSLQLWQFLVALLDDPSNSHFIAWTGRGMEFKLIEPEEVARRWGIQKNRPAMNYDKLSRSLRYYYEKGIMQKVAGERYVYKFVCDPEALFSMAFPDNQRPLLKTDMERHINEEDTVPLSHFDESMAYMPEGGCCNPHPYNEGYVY
# Chain of ELF4 (Q99607 whole entry): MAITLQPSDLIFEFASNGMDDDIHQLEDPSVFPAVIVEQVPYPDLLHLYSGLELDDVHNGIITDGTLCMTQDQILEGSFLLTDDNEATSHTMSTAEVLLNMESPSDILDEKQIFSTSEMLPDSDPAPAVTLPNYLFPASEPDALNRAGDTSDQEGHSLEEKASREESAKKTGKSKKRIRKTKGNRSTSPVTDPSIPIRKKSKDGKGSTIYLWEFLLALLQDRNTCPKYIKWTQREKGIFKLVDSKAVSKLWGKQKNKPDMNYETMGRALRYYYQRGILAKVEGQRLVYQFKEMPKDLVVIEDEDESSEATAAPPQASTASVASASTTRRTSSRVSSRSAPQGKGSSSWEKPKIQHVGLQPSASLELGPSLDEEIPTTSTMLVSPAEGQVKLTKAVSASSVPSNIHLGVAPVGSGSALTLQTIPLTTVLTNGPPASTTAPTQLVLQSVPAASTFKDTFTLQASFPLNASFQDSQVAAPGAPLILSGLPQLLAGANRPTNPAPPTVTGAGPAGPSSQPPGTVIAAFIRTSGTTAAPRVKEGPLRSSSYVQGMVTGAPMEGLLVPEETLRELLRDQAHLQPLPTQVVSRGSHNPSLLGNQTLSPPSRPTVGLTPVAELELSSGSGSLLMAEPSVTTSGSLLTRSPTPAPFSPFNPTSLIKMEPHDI
# Chain of ETV5 (P41161 whole entry): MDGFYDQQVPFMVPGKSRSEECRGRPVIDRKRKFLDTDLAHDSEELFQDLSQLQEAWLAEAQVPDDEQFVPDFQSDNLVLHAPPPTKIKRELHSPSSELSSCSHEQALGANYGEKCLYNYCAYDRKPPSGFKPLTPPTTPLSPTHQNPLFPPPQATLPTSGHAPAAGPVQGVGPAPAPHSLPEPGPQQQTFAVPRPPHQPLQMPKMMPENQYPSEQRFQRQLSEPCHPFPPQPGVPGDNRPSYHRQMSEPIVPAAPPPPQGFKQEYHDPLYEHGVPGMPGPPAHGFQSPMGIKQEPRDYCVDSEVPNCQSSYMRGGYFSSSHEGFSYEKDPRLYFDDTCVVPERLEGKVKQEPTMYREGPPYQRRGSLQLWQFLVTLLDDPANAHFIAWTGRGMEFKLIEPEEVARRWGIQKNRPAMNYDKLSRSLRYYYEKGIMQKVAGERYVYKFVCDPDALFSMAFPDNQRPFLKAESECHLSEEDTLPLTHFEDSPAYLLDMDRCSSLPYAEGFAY
# Chain of CRX (O43186 whole entry): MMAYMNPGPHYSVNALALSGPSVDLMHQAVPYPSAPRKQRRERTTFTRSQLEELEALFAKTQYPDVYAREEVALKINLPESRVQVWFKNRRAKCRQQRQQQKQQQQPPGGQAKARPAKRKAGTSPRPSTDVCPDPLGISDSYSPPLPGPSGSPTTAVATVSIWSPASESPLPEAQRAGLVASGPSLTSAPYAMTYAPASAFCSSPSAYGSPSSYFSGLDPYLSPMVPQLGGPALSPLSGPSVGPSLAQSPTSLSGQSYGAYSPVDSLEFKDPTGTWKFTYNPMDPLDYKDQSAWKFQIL
# Chain of SPIB (Q01892 whole entry): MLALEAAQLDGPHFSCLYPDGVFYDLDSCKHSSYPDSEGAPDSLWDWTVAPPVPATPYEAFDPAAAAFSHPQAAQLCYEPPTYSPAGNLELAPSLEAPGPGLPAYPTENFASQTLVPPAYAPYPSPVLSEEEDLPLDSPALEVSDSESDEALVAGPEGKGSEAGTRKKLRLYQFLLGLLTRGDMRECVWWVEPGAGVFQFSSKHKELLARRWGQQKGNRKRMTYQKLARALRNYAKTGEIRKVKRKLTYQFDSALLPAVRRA
# Chain of HSF1 (Q00613 whole entry): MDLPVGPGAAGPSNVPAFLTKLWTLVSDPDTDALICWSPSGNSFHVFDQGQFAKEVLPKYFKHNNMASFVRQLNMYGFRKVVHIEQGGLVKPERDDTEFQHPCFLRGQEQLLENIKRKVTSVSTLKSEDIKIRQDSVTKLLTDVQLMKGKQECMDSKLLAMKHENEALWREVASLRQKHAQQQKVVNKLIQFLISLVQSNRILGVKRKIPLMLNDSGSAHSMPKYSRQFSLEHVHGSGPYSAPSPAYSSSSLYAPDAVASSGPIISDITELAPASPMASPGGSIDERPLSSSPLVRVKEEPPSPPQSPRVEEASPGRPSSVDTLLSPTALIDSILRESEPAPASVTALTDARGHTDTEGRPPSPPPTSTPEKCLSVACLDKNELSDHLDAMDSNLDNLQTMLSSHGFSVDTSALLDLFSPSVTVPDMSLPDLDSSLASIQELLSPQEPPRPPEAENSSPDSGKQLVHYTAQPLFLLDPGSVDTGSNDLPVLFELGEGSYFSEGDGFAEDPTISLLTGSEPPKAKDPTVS
sequence,measurement,setting,value
TATTAT,binding signal,FLI1,"1.3 fold enrichment (6-mer frequency, TF over GST control)"
same,binding signal,ELK1,"1.27 fold enrichment (6-mer frequency, TF over GST control)"
same,binding signal,GABPA,"1.21 fold enrichment (6-mer frequency, TF over GST control)"
same,binding signal,ERG,"1.25 fold enrichment (6-mer frequency, TF over GST control)"
same,binding signal,ELF1,"1.25 fold enrichment (6-mer frequency, TF over GST control)"
same,binding signal,EHF,"1.25 fold enrichment (6-mer frequency, TF over GST control)"
same,binding signal,SPI1,"1.2 fold enrichment (6-mer frequency, TF over GST control)"
same,binding signal,SPIB,"1.24 fold enrichment (6-mer frequency, TF over GST control)"
same,binding signal,ELK3,"1.12 fold enrichment (6-mer frequency, TF over GST control)"
same,binding signal,FEV,"1.12 fold enrichment (6-mer frequency, TF over GST control)"
same,binding signal,ETV5,"1.3 fold enrichment (6-mer frequency, TF over GST control)"
same,binding signal,HSF1,"1.69 fold enrichment (6-mer frequency, TF over GST control)"
same,binding signal,SPIC,"1.35 fold enrichment (6-mer frequency, TF over GST control)"
same,binding signal,ELF4,"1.27 fold enrichment (6-mer frequency, TF over GST control)"
same,binding signal,ELK4,"1.35 fold enrichment (6-mer frequency, TF over GST control)"
same,binding signal,ETV2,"1.32 fold enrichment (6-mer frequency, TF over GST control)"
same,binding signal,ELF3,"1.3 fold enrichment (6-mer frequency, TF over GST control)"
same,binding signal,CRX,"2.4 fold enrichment (6-mer frequency, TF over GST control)"
same,binding signal,ETV1,"1.26 fold enrichment (6-mer frequency, TF over GST control)"

# Source: PMC7862700, “An all-to-all approach to the identification of sequence-specific readers for epigenetic DNA modifications on cytosine”
